The first experiment deals with NEK6. The following applies: concentration: 1 μM, replicates: in singlicate; n = 1.
Turning to `Cc1cccc(Nc2nc(N[C@H]3CCNC3)ncc2C(N)=O)c1.Cl` [GSK2197149], the “%Inh” value turned out to be 0%.

As for `c1ccc(-c2n[nH]cc2Nc2ccnc3ccccc23)nc1` [GW694077], the “%Inh” value is listed as 0%.

Turning to `CN(C)Cc1ccc(-c2ccc3c(Nc4ccc(Oc5ccccn5)cc4)ccnc3c2)o1` [GW567148], the “%Inh” value amounted to 0%.

As for `CCS(=O)(=O)c1ccc(OC)c(Nc2nccc(-c3c(-c4cccc(NC(=O)c5c(F)cccc5F)c4)nn4ncccc34)n2)c1` [GSK326180], the “%Inh” value is 0%.

As to `COc1cccc(C2=C(Nc3ccc(Cl)c(C(=O)O)c3)C(=O)NC2=O)c1` [SB-390769], the “%Inh” value was 0%.

With `COc1cccc(NC(=O)NC2CCN(c3ccnc(Nc4cc(OC)c(OC)c(OC)c4)n3)C2)c1` (stereo not drawn) [GSK1379763], the “%Inh” value is 16%.

For the compound `Cc1ccc(C)c(NC(=O)NC2CCN(c3ccnc(Nc4ccc(F)cc4)n3)C2)c1` (stereo not drawn) [GSK1379720], the “%Inh” value turned out to be 0%.

Consider `Cc1ccc(F)c(C(=O)Nc2cccc(-c3nn4ccccc4c3-c3ccnc(Nc4cccc(F)c4)n3)c2)c1F` [GSK361061], for which the “%Inh” value was found to be 9%.

Take `Cc1occc1-c1ncc(OC[C@@H](N)Cc2c[nH]c3ccccc23)cc1-c1ccc2[nH]nc(C)c2c1.O=C(O)C(F)(F)F` [GSK682037]: the “%Inh” value turned out to be 0%.

`COc1ccc(Nc2nccc(N3CCC(NC(=O)Nc4cccc(OC)c4)C3)n2)cc1` (stereo not drawn) [GSK1379742]: the “%Inh” value was 0%.

In the case of `CC(=O)N1CCN(c2ccc(Nc3nccc(-c4sc(C(C)C)nc4-c4cccc(NS(=O)(=O)c5cccc(Cl)c5)c4)n3)cn2)CC1` [GSK1660437], the “%Inh” value is 32%.

On to `Nc1ncnc2c1nc(-c1ccccc1)n2-c1ccccc1` [SKF-97293], for which the “%Inh” value is reported as 15%.

For `O=C(NC1CCN(c2ccnc(Nc3ccc(F)cc3)n2)C1)c1cc2ccccc2s1` (stereo not drawn) [GSK1379716], the “%Inh” value was found to be 3%.

As to `COc1cccc(C(=O)Nc2cccc(Oc3ccc4nc(NC(=O)C5CC5)cn4n3)c2)c1`, the “%Inh” value is 5%.

In the case of `Cl.Cl.NCC(C(=O)Nc1cc(Br)c(-c2ccnc3[nH]ccc23)s1)c1ccccc1` (stereo not drawn) [GSK1269851], the “%Inh” value amounted to 0%.

On to `Cn1cc(-c2ccc3c(c2)CCN3C(=O)Cc2cccc(Cl)c2)c2c(N)ncnc21` [GSK2606590], for which the “%Inh” value is on record as 11%.

In the case of `COc1cc(Nc2ncc3c(C)nc(-c4cc5ccccc5[nH]4)n3n2)cc(OC)c1OC` [GW869516], the “%Inh” value amounted to 99.6%.

For `O=C(Nc1cccc(-c2nn3ccccc3c2-c2ccnc(Nc3cccc(F)c3)n2)c1)c1c(F)ccc(F)c1Cl` [GSK357952], the “%Inh” value is 0%.

As for `C[C@@H](Oc1cc(-n2cnc3cc(-c4ccnc(NCCS(C)(=O)=O)c4)ccc32)sc1C(N)=O)c1ccccc1Cl` [GSK907232], the “%Inh” value worked out at 4%.

For `COc1cccc(-c2ccc3c(NC(=O)C4CC4)n[nH]c3n2)c1` [SB-710903], the “%Inh” value was 0%.

On to `Cc1ccc(C(=O)N2CC[C@@H](O)C2)cc1-n1c(C)cc(OCc2ccc(F)cc2F)c(Br)c1=O`, for which the “%Inh” value came to 0%.

On to `Cl.c1ccc(-c2ccc3c(Nc4ccc5[nH]ccc5c4)ccnc3c2)nc1` [GW440138], for which the “%Inh” value is recorded as 0%.

On to `CCc1ccc(-c2ccc3c(c2)-c2c(cnn2C)S(=O)(=O)N3C)cc1`, for which the “%Inh” value came out at 0%.

On to `COc1ccc(Nc2nccc(NCCNC(=O)c3cc4ccccc4s3)n2)cc1` [GSK1379896], for which the “%Inh” value is 0%.

`Nc1ncc(-c2ccc3nccc(-c4ccncc4)c3c2)cc1S(=O)(=O)N1CCOCC1` [GSK1627798]: the “%Inh” value is on record as 0%.

On to `O=C(Nc1n[nH]c2cc(-c3ccoc3)ccc12)C1CC1` [SB-738481], for which the “%Inh” value is 11%.

The subject of the next experiment is NEK7. Particulars: concentration: 1 μM, replicates: in singlicate; n = 1.
With `O=C(O)C(F)(F)F.O=C(O)C(F)(F)F.O=c1[nH]ccc2nc(N[C@@H]3CCCNC3)nc(Nc3ccc(S(=O)(=O)N4CCOCC4)cc3)c12` [GSK2177277], the “%Inh” value turned out to be 35%.

Take `COc1cc(Nc2nccc(N3CCC(NC(=O)c4cc5ccccc5s4)C3)n2)cc(OC)c1OC` (stereo not drawn) [GSK1379760]: the “%Inh” value was 37%.

Regarding `CN1CCN(Cc2cccc(-c3ccc4c(Nc5ccc(Oc6ccccc6)cc5)ccnc4c3)c2)CC1` [GW578342], the “%Inh” value came out at 0%.

`Fc1ccc(-c2ncn(C3CCNCC3)c2-c2ccnc(Oc3ccc(-c4ccccc4)cc3)n2)cc1` [SB-245391]: the “%Inh” value is recorded as 0%.

Regarding `Cc1ccc(S(=O)(=O)Nc2ccc(Nc3nccc(Nc4cccc5[nH]ncc45)n3)cc2)cc1` [GSK581271], the “%Inh” value was 0%.

On to `COC(=O)Nc1nc2ccc(Oc3ccc(NC(=O)Nc4cc(C(F)(F)F)ccc4F)cc3)cc2n1C.Cl` [GW692089], for which the “%Inh” value was 0%.

With `O=C(Nc1n[nH]c2nc(-c3ccc(O)cc3)ccc12)C1CC1` [SB-710363], the “%Inh” value was determined as 12%.

For the compound `CNC(=O)c1ccccc1Nc1nc(Nc2ccc(N3CCOCC3)cc2)ncc1Cl.Cl` [GSK1576028], the “%Inh” value was determined as 98%.

On to `Cl.NC(=O)c1cccc(Nc2nccc(Nc3ccc(Oc4c(Cl)cccc4Cl)c(Cl)c3)n2)c1` [GW659009], for which the “%Inh” value stood at 5%.

For the compound `COc1cc(Nc2nccc(-c3c(-c4cccc(NC(=O)c5c(F)cccc5F)c4)nn4ccccc34)n2)cc(OC)c1OC` [GSK323521], the “%Inh” value is recorded as 33%.

For `Cn1cc(-c2ccc3c(c2)CCN3C(=O)Cc2cccc(F)c2)c2c(N)ncnc21` [GSK2603358], the “%Inh” value was 0%.

For `Cc1cccc(Nc2nc(N[C@H]3CCNC3)ncc2C(N)=O)c1.Cl` [GSK2197149], the “%Inh” value was 0%.

Take `c1ccc(-c2n[nH]cc2Nc2ccnc3ccccc23)nc1` [GW694077]: the “%Inh” value amounted to 0%.

Consider `CN(C)Cc1ccc(-c2ccc3c(Nc4ccc(Oc5ccccn5)cc4)ccnc3c2)o1` [GW567148], for which the “%Inh” value stood at 0%.

Turning to `CCS(=O)(=O)c1ccc(OC)c(Nc2nccc(-c3c(-c4cccc(NC(=O)c5c(F)cccc5F)c4)nn4ncccc34)n2)c1` [GSK326180], the “%Inh” value amounted to 0%.

Consider `COc1cccc(C2=C(Nc3ccc(Cl)c(C(=O)O)c3)C(=O)NC2=O)c1` [SB-390769], for which the “%Inh” value worked out at 0%.

With `COc1cccc(NC(=O)NC2CCN(c3ccnc(Nc4cc(OC)c(OC)c(OC)c4)n3)C2)c1` (stereo not drawn) [GSK1379763], the “%Inh” value was found to be 52%.

On to `Cc1ccc(C)c(NC(=O)NC2CCN(c3ccnc(Nc4ccc(F)cc4)n3)C2)c1` (stereo not drawn) [GSK1379720], for which the “%Inh” value turned out to be 0%.

On to `Cc1ccc(F)c(C(=O)Nc2cccc(-c3nn4ccccc4c3-c3ccnc(Nc4cccc(F)c4)n3)c2)c1F` [GSK361061], for which the “%Inh” value came to 14%.

As for `Cc1occc1-c1ncc(OC[C@@H](N)Cc2c[nH]c3ccccc23)cc1-c1ccc2[nH]nc(C)c2c1.O=C(O)C(F)(F)F` [GSK682037], the “%Inh” value was determined as 0%.

As for `COc1ccc(Nc2nccc(N3CCC(NC(=O)Nc4cccc(OC)c4)C3)n2)cc1` (stereo not drawn) [GSK1379742], the “%Inh” value is listed as 0%.

For the compound `CC(=O)N1CCN(c2ccc(Nc3nccc(-c4sc(C(C)C)nc4-c4cccc(NS(=O)(=O)c5cccc(Cl)c5)c4)n3)cn2)CC1` [GSK1660437], the “%Inh” value was 73%.

In the case of `Nc1ncnc2c1nc(-c1ccccc1)n2-c1ccccc1` [SKF-97293], the “%Inh” value is reported as 6%.

`O=C(NC1CCN(c2ccnc(Nc3ccc(F)cc3)n2)C1)c1cc2ccccc2s1` (stereo not drawn) [GSK1379716]: the “%Inh” value came to 0%.

On to `COc1cccc(C(=O)Nc2cccc(Oc3ccc4nc(NC(=O)C5CC5)cn4n3)c2)c1`, for which the “%Inh” value came out at 0%.

In the case of `Cl.Cl.NCC(C(=O)Nc1cc(Br)c(-c2ccnc3[nH]ccc23)s1)c1ccccc1` (stereo not drawn) [GSK1269851], the “%Inh” value worked out at 10%.

Regarding `Cn1cc(-c2ccc3c(c2)CCN3C(=O)Cc2cccc(Cl)c2)c2c(N)ncnc21` [GSK2606590], the “%Inh” value amounted to 0%.

On to `COc1cc(Nc2ncc3c(C)nc(-c4cc5ccccc5[nH]4)n3n2)cc(OC)c1OC` [GW869516], for which the “%Inh” value was determined as 99.7%.

In the case of `O=C(Nc1cccc(-c2nn3ccccc3c2-c2ccnc(Nc3cccc(F)c3)n2)c1)c1c(F)ccc(F)c1Cl` [GSK357952], the “%Inh” value is given as 6%.

For the compound `C[C@@H](Oc1cc(-n2cnc3cc(-c4ccnc(NCCS(C)(=O)=O)c4)ccc32)sc1C(N)=O)c1ccccc1Cl` [GSK907232], the “%Inh” value was determined as 12%.

`COc1cccc(-c2ccc3c(NC(=O)C4CC4)n[nH]c3n2)c1` [SB-710903]: the “%Inh” value was 0%.

Turning to `Cc1ccc(C(=O)N2CC[C@@H](O)C2)cc1-n1c(C)cc(OCc2ccc(F)cc2F)c(Br)c1=O`, the “%Inh” value was 0%.

Turning to `Cl.c1ccc(-c2ccc3c(Nc4ccc5[nH]ccc5c4)ccnc3c2)nc1` [GW440138], the “%Inh” value came out at 0%.

On to `CCc1ccc(-c2ccc3c(c2)-c2c(cnn2C)S(=O)(=O)N3C)cc1`, for which the “%Inh” value stood at 0%.

On to `COc1ccc(Nc2nccc(NCCNC(=O)c3cc4ccccc4s3)n2)cc1` [GSK1379896], for which the “%Inh” value is 0%.

For `Nc1ncc(-c2ccc3nccc(-c4ccncc4)c3c2)cc1S(=O)(=O)N1CCOCC1` [GSK1627798], the “%Inh” value was determined as 0%.

Take `O=C(Nc1n[nH]c2cc(-c3ccoc3)ccc12)C1CC1` [SB-738481]: the “%Inh” value is 16%.

The values are drawn from PMC5540273 (PLoS ONE, 2017).
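Further: KINOMEscan kinase panel screen.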
